In PMC5540273 (PLoS ONE, 2017):

What follows are compounds tested on LATS1. Details: concentration: 1 μM, replicates: in singlicate; n = 1.
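Note: KINOMEscan kinase panel screen.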

| Compound | %Inh [%] |
| --- | --- |
| COc1cc(Nc2ncc3c(C)nc(-c4cc5ccccc5[nH]4)n3n2)cc(OC)c1OC [GW869516] | 0 |
| Cl.NC(=O)c1cccc(Nc2nccc(Nc3ccc(Oc4c(Cl)cccc4Cl)c(Cl)c3)n2)c1 [GW659009] | 0 |
| Cl.c1ccc(-c2ccc3c(Nc4ccc5[nH]ccc5c4)ccnc3c2)nc1 [GW440138] | 0 |
| CN1CCN(CCCNc2nccc(-c3c(-c4ccc(F)cc4)nn4cc(C(F)(F)F)ccc34)n2)CC1 [GW621581] | 0 |
| O=C(Nc1n[nH]c2cc(-c3ccoc3)ccc12)C1CC1 [SB-738481] | 0 |
| COc1cccc(C2=C(Nc3ccc(Cl)c(C(=O)O)c3)C(=O)NC2=O)c1 [SB-390769] | 18 |
| COc1cccc(-c2ccc3c(NC(=O)C4CC4)n[nH]c3n2)c1 [SB-710903] | 9 |
| COc1cccc(NC(=O)NC2CCN(c3ccnc(Nc4cc(OC)c(OC)c(OC)c4)n3)C2)c1 (stereo not shown) [GSK1379763] | 0 |
| CN(C)S(=O)(=O)c1cc(-c2ccc3nccc(-c4cccc(S(N)(=O)=O)c4)c3c2)cnc1N [GSK1669921] | 0 |
| Cn1cc(-c2ccc3c(c2)CCN3C(=O)Cc2cccc(F)c2)c2c(N)ncnc21 [GSK2603358] | 0 |
| COc1ccc(CNC(=O)NC2CCN(c3ccnc(Nc4ccc(F)cc4)n3)CC2)cc1 [GSK1379788] | 7 |
| O=C(Nc1cccc(-c2nn3ccccc3c2-c2ccnc(Nc3cccc(F)c3)n2)c1)c1c(F)ccc(F)c1Cl [GSK357952] | 0 |
| Cl.Cl.NCC(NCc1ccc(-c2ccnc3[nH]ccc23)s1)c1ccccc1 (stereo not shown) [GSK1321565] | 62 |
| CCc1ccc(-c2ccc3c(c2)-c2c(cnn2C)S(=O)(=O)N3C)cc1 | 0 |
| O=C(O)C(F)(F)F.O=C(O)C(F)(F)F.O=c1[nH]ccc2nc(N[C@@H]3CCCNC3)nc(Nc3ccc(S(=O)(=O)N4CCOCC4)cc3)c12 [GSK2177277] | 92.6 |
| Cc1occc1-c1ncc(OC[C@@H](N)Cc2c[nH]c3ccccc23)cc1-c1ccc2[nH]nc(C)c2c1.O=C(O)C(F)(F)F [GSK682037] | 93.9 |
| COCCOCCOc1cc2ncc3c4ccc(C#N)cc4[nH]c3c2cc1OC | 2 |
| CN(C)Cc1ccc(-c2ccc3c(Nc4ccc(Oc5ccccn5)cc4)ccnc3c2)o1 [GW567148] | 0 |
| Cc1ccc(C(=O)N2CC[C@@H](O)C2)cc1-n1c(C)cc(OCc2ccc(F)cc2F)c(Br)c1=O | 0 |
| Cn1cc(-c2[nH]c3cc(NC(=O)[C@H](N)C4CCCCC4)cc4c3c2C=NNC4=O)cn1 | 90.4 |
| COc1cc(Nc2nccc(-c3c(-c4cccc(NC(=O)c5c(F)cccc5F)c4)nn4ncccc34)n2)cc(OC)c1OC [GSK327238] | 44 |
| CC(=O)Nc1nc2cnc(Nc3cc(NC(=O)c4cccc(C5(C#N)CC5)c4Cl)ccc3C)nc2s1 | 26 |
| Cc1ccc(C(=O)Nc2ccc(Nc3ccnc4cc(-c5nccs5)ccc34)cc2O)cc1.Cl [GW494702] | 0 |
| Nc1ncc(-c2cccnc2)c2scc(-c3ccc4c(c3)CCN4C(=O)Cc3ccccc3)c12 [GSK683281] | 0 |

Each compound was assayed on LATS2. Details: concentration: 1 μM, replicates: in singlicate; n = 1.

| Compound | %Inh [%] |
| --- | --- |
| COc1ccc(Nc2nccc(N3CCC(NC(=O)Nc4cccc(OC)c4)C3)n2)cc1 (stereo not shown) [GSK1379742] | 0 |
| Cc1ccc(C)c(NC(=O)NC2CCN(c3ccnc(Nc4ccc(F)cc4)n3)C2)c1 (stereo not shown) [GSK1379720] | 0 |
| c1ccc(-c2n[nH]cc2Nc2ccnc3ccccc23)nc1 [GW694077] | 0 |
| COc1cc(Nc2nccc(N3CCC(NC(=O)Nc4cccc(C(C)=O)c4)C3)n2)cc(OC)c1OC (stereo not shown) [GSK1379753] | 0 |
| O=C(Nc1cccc(-c2nn3ncccc3c2-c2ccnc(Nc3ccccc3)n2)c1)c1c(F)cccc1F [GSK198271] | 0 |
| c1ccc(-c2cnc3nccnn23)cc1 [AH20685] | 0 |
| Cl.c1ccc(-c2ccc3c(Nc4ccc5[nH]ncc5c4)ccnc3c2)nc1 [GW440137] | 3 |
| Fc1ccc(-c2ncn(C3CCNCC3)c2-c2ccnc(Oc3ccc(-c4ccccc4)cc3)n2)cc1 [SB-245391] | 21 |
| Clc1ccc(-c2nn3ncccc3c2-c2ccnc(Nc3ccc4c(c3)OCCO4)n2)cc1 [GW829116] | 0 |
| Cc1ccc(F)c(C(=O)Nc2cccc(-c3nn4ccccc4c3-c3ccnc(Nc4cccc(F)c4)n3)c2)c1F [GSK361061] | 23 |
| CNC(=O)c1ccccc1Nc1nc(Nc2ccc(N3CCOCC3)cc2)ncc1Cl.Cl [GSK1576028] | 92.1 |
| Cc1cccc(Nc2nc(N[C@H]3CCNC3)ncc2C(N)=O)c1.Cl [GSK2197149] | 0 |
| CCn1c(-c2nonc2N)nc2c(C#CC(C)(C)O)nc(OC[C@H](N)c3ccccc3)cc21 [GSK943949] | 100 |
| COc1cc(Nc2ncc3c(C)nc(-c4cc5ccccc5[nH]4)n3n2)cc(OC)c1OC [GW869516] | 0 |
| Cl.NC(=O)c1cccc(Nc2nccc(Nc3ccc(Oc4c(Cl)cccc4Cl)c(Cl)c3)n2)c1 [GW659009] | 0 |
| Cl.c1ccc(-c2ccc3c(Nc4ccc5[nH]ccc5c4)ccnc3c2)nc1 [GW440138] | 17 |
| CN1CCN(CCCNc2nccc(-c3c(-c4ccc(F)cc4)nn4cc(C(F)(F)F)ccc34)n2)CC1 [GW621581] | 0 |
| O=C(Nc1n[nH]c2cc(-c3ccoc3)ccc12)C1CC1 [SB-738481] | 3 |
| COc1cccc(C2=C(Nc3ccc(Cl)c(C(=O)O)c3)C(=O)NC2=O)c1 [SB-390769] | 100 |

| Compound | %Inh [%] |
| --- | --- |
| COc1cccc(-c2ccc3c(NC(=O)C4CC4)n[nH]c3n2)c1 [SB-710903] | 10 |
| COc1cccc(NC(=O)NC2CCN(c3ccnc(Nc4cc(OC)c(OC)c(OC)c4)n3)C2)c1 (stereo not shown) [GSK1379763] | 13 |
| CN(C)S(=O)(=O)c1cc(-c2ccc3nccc(-c4cccc(S(N)(=O)=O)c4)c3c2)cnc1N [GSK1669921] | 14 |
| Cn1cc(-c2ccc3c(c2)CCN3C(=O)Cc2cccc(F)c2)c2c(N)ncnc21 [GSK2603358] | 13 |
| COc1ccc(CNC(=O)NC2CCN(c3ccnc(Nc4ccc(F)cc4)n3)CC2)cc1 [GSK1379788] | 8 |
| O=C(Nc1cccc(-c2nn3ccccc3c2-c2ccnc(Nc3cccc(F)c3)n2)c1)c1c(F)ccc(F)c1Cl [GSK357952] | 49 |
| Cl.Cl.NCC(NCc1ccc(-c2ccnc3[nH]ccc23)s1)c1ccccc1 (stereo not shown) [GSK1321565] | 95 |
| CCc1ccc(-c2ccc3c(c2)-c2c(cnn2C)S(=O)(=O)N3C)cc1 | 0 |
| O=C(O)C(F)(F)F.O=C(O)C(F)(F)F.O=c1[nH]ccc2nc(N[C@@H]3CCCNC3)nc(Nc3ccc(S(=O)(=O)N4CCOCC4)cc3)c12 [GSK2177277] | 96.9 |
| Cc1occc1-c1ncc(OC[C@@H](N)Cc2c[nH]c3ccccc23)cc1-c1ccc2[nH]nc(C)c2c1.O=C(O)C(F)(F)F [GSK682037] | 94.8 |
| COCCOCCOc1cc2ncc3c4ccc(C#N)cc4[nH]c3c2cc1OC | 10 |
| CN(C)Cc1ccc(-c2ccc3c(Nc4ccc(Oc5ccccn5)cc4)ccnc3c2)o1 [GW567148] | 0 |
| Cc1ccc(C(=O)N2CC[C@@H](O)C2)cc1-n1c(C)cc(OCc2ccc(F)cc2F)c(Br)c1=O | 0 |
| Cn1cc(-c2[nH]c3cc(NC(=O)[C@H](N)C4CCCCC4)cc4c3c2C=NNC4=O)cn1 | 100 |
| COc1cc(Nc2nccc(-c3c(-c4cccc(NC(=O)c5c(F)cccc5F)c4)nn4ncccc34)n2)cc(OC)c1OC [GSK327238] | 28 |
| CC(=O)Nc1nc2cnc(Nc3cc(NC(=O)c4cccc(C5(C#N)CC5)c4Cl)ccc3C)nc2s1 | 0 |
| Cc1ccc(C(=O)Nc2ccc(Nc3ccnc4cc(-c5nccs5)ccc34)cc2O)cc1.Cl [GW494702] | 0 |
| Nc1ncc(-c2cccnc2)c2scc(-c3ccc4c(c3)CCN4C(=O)Cc3ccccc3)c12 [GSK683281] | 19 |
